# From PubChem BioAssay AID624325 (Sanford-Burnham Center for Chemical Genomics, 2012)
# About 1,000 (43%) of roughly 2,300 compounds were called active. The set was probably picked from earlier hits. A selection follows. A number with no mark means an inactive call.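 The calls were made as follows: active = compounds inhibiting the enzyme by at least 50% at 15 µM in any one of the replicates; inactive = the rest.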
# Target: Fatty acid synthase (Homo sapiens) (UniProt P49327)
# Experiment: inhibition of human FAS-TE enzyme activity – biochemical, fluorescence intensity, single concentration, confirmation (AID 624325);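 also: 0% = enzyme with DMSO only and 100% = wells lacking enzyme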
# Details: recombinant FAS-TE, OMFH fluorogenic substrate, at 15 µM, active compounds read high
# Sequence of Fatty acid synthase (Homo sapiens) (P49327 whole entry, looked up): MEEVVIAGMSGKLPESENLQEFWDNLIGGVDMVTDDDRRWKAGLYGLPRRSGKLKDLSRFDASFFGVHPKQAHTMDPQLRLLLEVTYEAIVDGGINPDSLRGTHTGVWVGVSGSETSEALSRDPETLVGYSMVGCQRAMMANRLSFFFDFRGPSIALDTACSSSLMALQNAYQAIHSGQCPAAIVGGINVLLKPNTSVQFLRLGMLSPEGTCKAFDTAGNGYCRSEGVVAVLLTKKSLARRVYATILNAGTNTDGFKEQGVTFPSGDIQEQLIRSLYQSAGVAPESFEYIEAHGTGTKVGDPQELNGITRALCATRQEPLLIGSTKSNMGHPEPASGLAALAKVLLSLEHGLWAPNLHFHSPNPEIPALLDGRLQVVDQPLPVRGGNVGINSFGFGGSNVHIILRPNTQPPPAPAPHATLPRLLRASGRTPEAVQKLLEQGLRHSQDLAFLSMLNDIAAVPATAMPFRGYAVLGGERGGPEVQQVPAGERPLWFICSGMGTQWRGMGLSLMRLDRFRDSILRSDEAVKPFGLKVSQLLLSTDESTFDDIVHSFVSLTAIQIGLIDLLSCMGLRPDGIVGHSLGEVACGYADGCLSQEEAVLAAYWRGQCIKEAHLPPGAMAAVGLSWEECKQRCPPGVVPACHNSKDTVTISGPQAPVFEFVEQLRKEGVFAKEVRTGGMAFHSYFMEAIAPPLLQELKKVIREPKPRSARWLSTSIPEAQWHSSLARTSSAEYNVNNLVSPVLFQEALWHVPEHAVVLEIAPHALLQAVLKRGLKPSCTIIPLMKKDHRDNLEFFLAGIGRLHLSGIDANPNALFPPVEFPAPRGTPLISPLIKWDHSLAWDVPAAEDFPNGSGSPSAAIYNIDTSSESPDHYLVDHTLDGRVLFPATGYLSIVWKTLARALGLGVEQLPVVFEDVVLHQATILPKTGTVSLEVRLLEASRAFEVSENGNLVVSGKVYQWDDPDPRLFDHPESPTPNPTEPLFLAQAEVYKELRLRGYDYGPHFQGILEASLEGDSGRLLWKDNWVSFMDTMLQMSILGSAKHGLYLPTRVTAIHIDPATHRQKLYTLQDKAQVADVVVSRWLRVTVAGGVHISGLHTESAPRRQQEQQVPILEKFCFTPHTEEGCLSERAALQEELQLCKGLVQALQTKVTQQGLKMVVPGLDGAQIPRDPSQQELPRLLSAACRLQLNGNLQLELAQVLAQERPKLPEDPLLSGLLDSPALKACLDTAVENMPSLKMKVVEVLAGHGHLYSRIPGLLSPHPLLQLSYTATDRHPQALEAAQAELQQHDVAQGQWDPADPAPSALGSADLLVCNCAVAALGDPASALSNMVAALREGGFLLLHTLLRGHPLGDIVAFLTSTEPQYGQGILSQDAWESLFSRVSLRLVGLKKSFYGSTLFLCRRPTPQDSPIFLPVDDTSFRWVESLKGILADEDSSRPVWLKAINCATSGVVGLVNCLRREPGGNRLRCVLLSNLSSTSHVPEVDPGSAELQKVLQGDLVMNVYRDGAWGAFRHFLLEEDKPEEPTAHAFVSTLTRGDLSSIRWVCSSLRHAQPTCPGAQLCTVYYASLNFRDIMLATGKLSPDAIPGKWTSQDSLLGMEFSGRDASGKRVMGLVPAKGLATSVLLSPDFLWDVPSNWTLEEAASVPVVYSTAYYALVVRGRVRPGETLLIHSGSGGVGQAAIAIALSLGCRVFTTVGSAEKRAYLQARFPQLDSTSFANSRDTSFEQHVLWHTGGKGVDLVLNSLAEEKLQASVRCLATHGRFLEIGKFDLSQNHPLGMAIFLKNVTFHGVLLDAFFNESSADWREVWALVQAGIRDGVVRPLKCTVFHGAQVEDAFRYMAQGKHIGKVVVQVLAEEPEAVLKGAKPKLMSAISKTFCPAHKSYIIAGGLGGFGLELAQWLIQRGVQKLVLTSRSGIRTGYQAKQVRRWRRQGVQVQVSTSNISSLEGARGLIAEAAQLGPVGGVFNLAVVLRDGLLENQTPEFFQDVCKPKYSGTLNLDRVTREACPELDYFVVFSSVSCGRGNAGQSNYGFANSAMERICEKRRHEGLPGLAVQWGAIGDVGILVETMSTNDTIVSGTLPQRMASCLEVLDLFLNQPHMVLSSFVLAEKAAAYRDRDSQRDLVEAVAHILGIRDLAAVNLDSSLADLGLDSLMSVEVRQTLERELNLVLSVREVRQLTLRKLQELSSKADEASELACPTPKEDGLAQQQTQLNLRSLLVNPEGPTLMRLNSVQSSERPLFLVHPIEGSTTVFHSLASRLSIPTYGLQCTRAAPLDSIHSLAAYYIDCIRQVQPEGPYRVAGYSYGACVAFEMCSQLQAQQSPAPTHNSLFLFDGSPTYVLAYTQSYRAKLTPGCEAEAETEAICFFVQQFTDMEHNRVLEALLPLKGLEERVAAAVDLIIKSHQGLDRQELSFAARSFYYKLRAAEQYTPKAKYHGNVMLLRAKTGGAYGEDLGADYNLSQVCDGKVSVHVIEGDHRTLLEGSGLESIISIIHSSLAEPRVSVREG
row,Structure (SMILES),inhibition
1,CCC(CC)COC(=O)C1=C(C)NC(=O)NC1c1ccc([N+](=O)[O-])cc1 (centres undefined),78.8% (active)
2,CCCCCOC(=O)c1ccc(N2C(=O)C3C4C=CC(C4)C3C2=O)cc1 (centres undefined),51.4% (active)
3,COc1ccc([N+](=O)[O-])cc1NC(=O)COC(=O)/C=C/c1ccco1,70.8% (active)
4,COc1ccc(C2CC(c3ccccc3)=NN2C(=O)c2ccc(Cl)c([N+](=O)[O-])c2)cc1 (centres undefined),21.3%
5,COc1cc(S(=O)(=O)N2CCOCC2)ccc1NC(=O)COc1ccc(N(C)S(=O)(=O)c2ccc(C)cc2)cc1,7.91%
6,CCN1C(=O)[C@H]2[C@@H](c3ccc(-c4ccc(F)cc4)cc3)N[C@@](Cc3ccccc3)(C(=O)OC)[C@H]2C1=O,43.4%
7,Cc1cc(C(=O)N/N=C/c2cc([N+](=O)[O-])cc(C)c2O)n[nH]1,72.6% (active)
8,CC1=CC(=C(C#N)c2nc3ccccc3s2)C=C(C)N1c1ccc(F)cc1F,-32.7%
9,Cc1ccc(S(=O)(=O)N2CC[C@H]3[C@@H](C2)C(=O)C[C@@H](c2ccccc2)N3S(=O)(=O)c2ccc(C)cc2)cc1,13.8%
10,CCN1C(=O)[C@H]2[C@@H](c3ccc(SC4CCCCC4)c(OC)c3)N[C@@](Cc3ccccc3)(C(=O)OC)[C@H]2C1=O,15.5%
11,O=C(Cc1ccc(Cl)c(Cl)c1)Nc1ccc(SC(F)F)cc1,37.6%
12,O=C(NCCCCc1ccccc1)C1CC(c2ccc([N+](=O)[O-])cc2)=NO1 (centres undefined),59.7% (active)
13,Cc1cccc([C@@H]2[C@@H]3C(=O)N(Cc4ccccc4)C(=O)[C@@H]3[C@]3(Cc4ccc(Cl)cc4)C(=O)N(c4cccc(Cl)c4)C(=O)N23)c1,11.9%
14,O=C(N/N=C/c1cc([N+](=O)[O-])ccc1O)/C(=C\c1cccs1)NC(=O)c1ccccc1,42.4% (active)
15,O=C1NC(Cc2ccccc2)c2nc3ccc(Br)cc3c(=O)n2-c2cc3ccccc3cc21 (centres undefined),30.7%
16,O=c1oc(-c2ccco2)nc2sc3c(c12)CCCCC3,51% (active)
17,Cc1ccc(N2C(=O)C3N=NN(CC(=O)N4N=C(c5cccc6ccccc56)CC4c4ccccc4)C3C2=O)cc1 (centres undefined),10.8%
18,CCCc1cc(-c2nc(-c3ccc(C)cc3)cs2)ccn1,46.9%
19,O=C(Nc1ccccc1)c1nnsc1S(=O)(=O)c1ccc(Cl)cc1,72.3% (active)
20,O=C(Nc1ccc(N2C(=O)c3cccc4cccc(c34)C2=O)cc1)c1ccc(N2CCCCC2)c([N+](=O)[O-])c1,10.5%
21,COc1ccccc1C1CC(=O)n2c(nc(-c3ccccc3)c2-c2ccccc2)S1 (centres undefined),0.79%
22,O=C(c1ccc(Cl)c([N+](=O)[O-])c1)N1CCN(c2ccccc2)CC1,58.3% (active)
23,Cc1sc2nc(-c3ccccc3F)oc(=O)c2c1C,6.55%
24,O=C(NCc1ccc2c(c1)OCO2)c1cc([N+](=O)[O-])ccc1N1CCOCC1,54% (active)
25,CC(C)c1ccc2c(c1)c(SC(C)(C)C)c(CC(C)(C)C(=O)O)n2Cc1ccc(Cl)cc1,51.4% (active)

row,Structure (SMILES),inhibition
1,CC(=O)c1ccc(S(=O)(=O)N2CCN(c3nc4c(C)c(C)ccc4cc3C#N)CC2)cc1,32.8%
2,O=c1ccc2c(-c3ccccc3S(=O)(=O)O)c3ccc(O)c(O)c3oc-2c1O,56.1% (active)
3,CC(C)Oc1ccc(Cc2n[nH]c(=S)n2Cc2ccccc2)cc1Cl,39.1% (active)
4,O=C(COC(=O)c1cc([N+](=O)[O-])ccc1NCc1ccccc1)NC1CCCCC1,37.6% (active)
5,COc1ccc2c(c1)[C@H]1[C@H](CO2)[C@H](c2ccccc2)[C@]2(C)C(=O)Nc3cc(F)c(F)cc3C(=O)N12,34%
6,Cc1ccc(C(=O)N/C(=C\c2cn(S(=O)(=O)N(C)C)c3ccccc23)C(=O)N2CCCC2)cc1,88.2% (active)
7,COc1ccc(S(=O)(=O)N2CCCCC2)cc1NC(=O)c1cc([N+](=O)[O-])ccc1N1CCOCC1,25.8%
8,CCOC(=O)N1CCN(Cc2nc3ccc([N+](=O)[O-])cc3c(=O)n2-c2cccc(OC)c2)CC1,76.1% (active)
9,Cc1nn(CCOc2ccc(Br)cc2)c(C)c1[N+](=O)[O-],36.2% (active)
10,Cc1ccc(C)c(NC(=O)CSc2nc3c(oc4ccccc43)c(=O)n2-c2ccccc2)c1,31.1%
11,O=C(Nc1ccc(OC(F)(F)F)cc1)c1ccc2c(c1)no[n+]2[O-],14.6%
12,O=C(Nc1nnc(SCc2ccccc2Cl)s1)c1cccc([N+](=O)[O-])c1,51.7% (active)
13,Fc1ccc(-n2c(Cc3ccccc3)nnc2SCc2nc(-c3ccc(Cl)cc3)no2)cc1,51.8% (active)
14,COC(=O)c1cc(C(=O)NC(C)C2CC3CCC2C3)cc([N+](=O)[O-])c1 (centres undefined),59.5% (active)
15,Nc1c(-c2cccc(Cl)c2)cnn1-c1cccc([N+](=O)[O-])c1,48.9% (active)
16,CCCCOC(=O)CNc1nnc(SCC(=O)OCC)[nH]c1=O,51% (active)
17,Oc1c(Cl)cc(Cl)c(Cl)c1Cc1c(O)c(Cl)cc(Cl)c1Cl,70.1% (active)
18,O=C(Nc1ccc(C(F)(F)F)cc1)c1cccc(-n2cnnn2)c1,65.5% (active)
19,CCCN1Cc2cccc(C(=O)Nc3ccc(S(=O)(=O)N4CCCCCC4)cc3)c2C1=O,0.41%
20,COc1ccc([C@@H]2[C@@H]3C(=O)N(C(C)(C)C)C(=O)[C@@H]3[C@]3(Cc4ccccc4)C(=O)N(c4cccc(Br)c4)C(=O)N23)cc1,46.4% (active)
21,O=C(/C=C/c1cccc([N+](=O)[O-])c1)NCCSCc1ccco1,73.2% (active)
22,Cc1cccc(N=C2NC(=O)/C(=C/c3cn(C)c4ccccc34)S2)c1,-6.27%
23,O=C(Nc1ccccc1Cl)/C(Cl)=C(\Cl)S(=O)c1ccccc1 (centres undefined),76.4% (active)
24,CC1(C(=O)NS(=O)(=O)c2ccc(C#N)cc2)CCN1C(=O)c1ccc(C2CCCCC2)cc1 (centres undefined),71.8% (active)
25,CC1(C)CC(=O)c2c(n(S(=O)(=O)c3ccccc3)c3ccc(NS(=O)(=O)c4ccccc4)cc23)C1,19.9%

row,Structure (SMILES),inhibition
1,O=S(=O)(Nc1cccc(-n2cnnn2)c1)c1cnc(Cl)c(Cl)c1,68% (active)
2,O=C1[C@H]2[C@@H](c3ccc(F)cc3)N3C(=O)N(c4ccc(C(F)(F)F)cc4)C(=O)[C@@]3(Cc3ccccc3)[C@H]2C(=O)N1C1CCCCC1,17.3%
3,COc1ccc(NS(=O)(=O)c2cc(NC(=O)c3ccc(S(=O)(=O)N(C)C)cc3)ccc2N2CCOCC2)cc1,9.83%
4,CCN(C(=O)CSc1ncnc2c1cnn2-c1ccccc1)C1CCS(=O)(=O)C1 (centres undefined),69.8% (active)
5,COc1ccc([N+](=O)[O-])cc1NC(=O)CC1SC(=Nc2cccc(C)c2C)N(/N=C(\C)c2ccc(C)cc2)C1=O (centres undefined),25.8%
6,COc1ccc(C2Nc3ccccc3C(=O)N2c2ccc(Cl)cc2)cc1Cn1cc([N+](=O)[O-])cn1 (centres undefined),41.9%
7,O=C(OC1CCOC1=O)c1ccc(-c2nc3ccccc3s2)s1 (centres undefined),35.3%
8,COc1ccc(-c2nnc(SC(=O)N3c4ccccc4Sc4ccccc43)o2)cc1,13.1%
9,C#CCN(C[C@H]1[C@H](OC(=O)NC2CCCC2)[C@H](OC(=O)NC2CCCC2)C[C@H]2C(=O)N(c3ccccc3)C(=O)[C@@H]12)S(=O)(=O)c1ccc(C)cc1,48.3% (active)
10,CCOC1=C2[C@H]([C@H]3C(=O)N(c4ccccc4)C(=O)[C@H]3C1)[C@@H](c1ccccc1)N(S(=O)(=O)c1ccc(C)cc1)[C@H]2c1ccccc1,32.3%
11,O=C(NCc1ccco1)/C(=C\c1cccc([N+](=O)[O-])c1)NC(=O)c1ccco1,71.9% (active)
12,CCOC(=O)c1ccc(NC(=O)c2nc[nH]c2C(=O)N[C@@H](CCCCNC(=O)OC(C)(C)C)C(=O)OC(C)(C)C)cc1,57.3% (active)
13,O=C(Nc1cccc([N+](=O)[O-])c1)N1CCc2ccccc2C1,65.8% (active)
14,CC(NC(=O)Nc1cccc([N+](=O)[O-])c1)c1ccc2c(c1)OCO2 (centres undefined),84.4% (active)
15,CC(C)(C)NC(=O)NC(=O)COC(=O)Cc1ccc(Cl)cc1Cl,68.1% (active)
16,Cc1ccc(N2C(=O)C3C(c4ccccc4)(C2=O)C3(c2ccccc2)c2ccccc2)cc1 (centres undefined),4.09%
17,O=C(Nc1cccc(Cl)c1)c1cc([N+](=O)[O-])ccc1N1CCN(CCO)CC1,66.5% (active)
18,CC(C=Cc1ccccc1)=NNS(=O)(=O)c1ccc([N+](=O)[O-])cc1,71.2% (active)
19,COc1ccc(-c2csc3nc(-c4ccccc4F)oc(=O)c23)cc1OC,57.9% (active)
20,Cc1cc(C(=O)COc2ccccc2[N+](=O)[O-])c(C)n1-c1cccc(S(=O)(=O)N2CCOCC2)c1,21.2%
21,Cc1ccc(S(=O)(=O)c2nnn3c2nc(N2CCN(c4ccccn4)CC2)c2ccccc23)cc1,25.4%
22,O=C(Nc1cccc(S(=O)(=O)Nc2ccc(Cl)cc2)c1)c1ccc2c(c1)OCCO2,37.6%
23,O=[N+]([O-])c1cc(Br)c(O)c(/C=N/Nc2nc3ccccc3s2)c1,16.1%
24,Cc1cccc(N2C(=O)N3[C@H](c4ccc(F)cc4)[C@@H]4C(=O)N(C5CCCCC5)C(=O)[C@@H]4[C@]3(Cc3ccccc3)C2=O)c1,10.1%
